Compounds without any hit were thinned out: in the full panel of roughly 83,000, 20% have a hit.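 Results are percent growth after 48 hours of single-concentration exposure. 100 means growth as in untreated cells, lower positive values show inhibition; negative values down to -100 show cell death.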 Values without a mark were called inactive. Activity calls are given as the source filed them. How the source made its calls: active means growth percent below 10; inactive means the rest.
Legend:
Experiment in all cases: NCI-60 one-dose screen, 48 h (100 = growth as untreated, 0 = no growth, -100 = all killed)
Settings in all cases: 10 µM unless noted
HCT-15 colon = tested on: HCT-15 colon
HT29 colon = tested on: HT29 colon
SNB-75 CNS = tested on: SNB-75 CNS
SNB-19 CNS = tested on: SNB-19 CNS
U251 CNS = tested on: U251 CNS
SK-MEL-5 melanoma = tested on: SK-MEL-5 melanoma
UACC-62 melanoma = tested on: UACC-62 melanoma
LOX IMVI melanoma = tested on: LOX IMVI melanoma
SK-MEL-28 melanoma = tested on: SK-MEL-28 melanoma
PC-3 prostate = tested on: PC-3 prostate

SMILES | growth (HCT-15 colon) | growth (HT29 colon) | growth (SNB-75 CNS) | growth (SNB-19 CNS) | growth (U251 CNS) | growth (SK-MEL-5 melanoma) | growth (UACC-62 melanoma) [%] | growth (LOX IMVI melanoma) | growth (SK-MEL-28 melanoma) | growth (PC-3 prostate)
NC(=O)C1(N2CCCCC2)CCN(CCCC(=O)c2ccc(F)cc2)CC1 | 93.6% | 5.09% (active) | 23.5% | 32.3% | 23.2% | 4.4% (active) | 29.3 | 42.4% | 51.7% | –
CC(=O)N1c2ccccc2NC2=C(C(=O)N(Cc3ccccc3)C2(C)C)C1c1ccco1 (stereo unspecified) | 15.7% | 9.99% (active) | 16.8% | 23.6% | 24.6% | 7.88% (active) | 21.2 | 25.6% | 57.3% | –
O=[N+]([O-])c1cccc(-c2nc(-c3ccc(Cl)cc3Cl)cn2-c2ccccc2)c1 | -6.56% (active) | -67.8% (active) | -56.7% (active) | 53.7% | -60.5% (active) | 71.4% | 31.3 | 3.46% (active) | -16.4% (active) | –
CCCOc1nc(SCCC)nc2c1cnn2-c1ccccc1 | 108% | 83.1% | 98.6% | 103% | 107% | 106% | 86.8 | 110% | – | –
COc1ccc(C(=O)c2cc3c(N)c(C(=O)Nc4cccc(Br)c4C)sc3nc2C)cc1 | 14.2% | -1.07% (active) | -16.9% (active) | 43% | 10.7% | – | 38 | 19% | 62.1% | 21%
O=C(O)C(/C=C/c1ccco1)=N\Nc1nc(-c2ccc(Cl)cc2)cs1 | 36.3% | 86.4% | 57.4% | 42.5% | 30.7% | – | – | 46.7% | 70.4% | –
CCCCCOc1ccc(/C=N/Nc2cc(C)nc3ccc(Br)cc23)cc1 | -91.4% (active) | 4.52% (active) | 85.5% | 43.2% | -65% (active) | – | 93.2 | -92.9% (active) | -74.3% (active) | 27.3%
O=C(Cc1ccc(/C=C/C(=O)c2ncc[nH]2)cc1)Nc1ccc(C(F)(F)F)cc1 | -51.6% (active) | -32.5% (active) | 43.6% | 15.3% | -88.8% (active) | – | – | -80% (active) | 67.3% | –
O=C(NCCc1ccccn1)OCc1nc2nc(Cl)nc(N3CCOCC3)c2[nH]1 | -27.2% (active) | -28.9% (active) | 2.59% (active) | 37.2% | 16.3% | -10.8% (active) | 24.6 | -49.9% (active) | 41.9% | –
O=C(O)CCCCCCCCCCCCCCC(=O)O | 104% | 104% | 88.2% | 99.1% | 93.7% | – | 95.1 | 98.6% | 106% | –
CN(C)CCCn1c2c(c3ccc(-c4ccn[nH]4)cc3c1=O)C(=O)c1ccccc1-2 | 10.9% | 15.5% | 53.1% | 22.7% | – | 31.5% | 50.3 | 15% | 89.8% | 52.3%
O=C(Nc1ccc2cc3ccc(NC(=O)N4CCCCCC4)cc3nc2c1)N1CCCCCC1 | -47.4% (active) | -36.2% (active) | -88.4% (active) | 1.3% (active) | – | -94.4% (active) | – | -85% (active) | -82.1% (active) | 5.93% (active)
COc1cc2nc(-c3ccc(-c4nn[nH]n4)cc3)[nH]c(=O)c2cc1OC | 106% | 110% | 106% | 94.3% | – | 102% | 105 | 97.3% | 128% | 131%
O=C(CN1CCOCC1)Nc1ccc2ncnc(Nc3ccc(Oc4cccc(C(F)(F)F)c4)c(Cl)c3)c2c1 | 52.2% | 54% | 73.7% | 61.9% | – | 58.9% | 71 | 43.8% | 77.1% | 44.5%
Cc1ccc2nc3c(cc2c1)CSc1nnc(-c2ccc[nH]c2=S)n1N3 | 105% | 108% | 91.4% | 90.7% | – | 96.4% | – | 96.6% | – | 95.6%

From PubChem BioAssay (NCI)
